Reference: PubChem BioAssay AID602449 (Sanford-Burnham Center for Chemical Genomics, 2012)
About 5,000 (1.4%) of roughly 360,000 compounds were called active. The sample holds actives, similar compounds and a random draw of the others, so the mix is not that of the screen.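 How the source made its calls: active means inhibition of 50% or more, scaled per plate between neutral and stimulator controls; inactive means the rest.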

experiment: blockers of Ca2+-induced mitochondrial swelling – biochemical, isolated mouse mitochondria, absorbance, primary screen (AID 602449); conditions: 30 min, at 10 µM, hits give high values;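 further: 0% = DMSO wells given calcium and 100% = 1 mM EGTA wells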

inhibition, active:
C=CCC1(CC=C)CCCN1C(=O)c1cc(COc2ccc(-n3cncn3)cc2)on1 105%, COC(=O)c1sccc1NC(=O)CSc1ccccc1NS(=O)(=O)c1cc(Cl)ccc1Cl 86.3%, O=C(/C(=C/c1cccc(Cl)c1)c1nc2ccccc2[nH]1)c1ccccc1 84.4%, COc1cc(NS(=O)(=O)c2ccc(NC(C)=O)cc2)cc(OC)c1 54%, Cc1ccc(NC(=O)Nc2cc(-c3ccccc3)nn2C)cc1Cl 83.1%

inhibition, inactive:
COc1ccc(C)cc1-n1nnnc1SCC(=O)c1cc(C)n(Cc2ccco2)c1C -2.3%, CCOCCCNC(=O)C1(O)c2cc(Br)ccc2NC(=O)N1c1ccc(C)c(C)c1 (stereo not drawn) 0.7%, Cc1ccc(Oc2cc(NC(=O)CCCn3nc(C)c([N+](=O)[O-])c3C)cc([N+](=O)[O-])c2)cc1 40.9%, COc1nc(NC2CCCCC2)nc(N2CCCCCC2)n1 20.8%, CCC(C(=O)OC)n1cnc2scc(-c3ccc(C)cc3)c2c1=O (stereo not drawn) 0.8%, CC(C)=C1SC(N2CCN(c3ccc(C)c(Cl)c3)CC2)=NC1=O 2.6%, CCCCCc1c(-c2ccc(OC)c(OC)c2)ncn1CCc1ccccc1OC 5.6%, O=C(O)c1cc2c(cc1NC(=O)c1c(F)cccc1Cl)OCCCO2 -1.5%, Fc1cccc2ncnc(OCc3ccccc3)c12 0.3%, O=C(Nc1ccc2c(c1)OCCO2)C1CCCC1 -1.6%, Nc1[nH]c(C(=O)c2ccccc2)c(-c2ccc(Br)cc2)c1C(=O)NC1CC1 0.8%, COCCNC(=O)Nc1ccc2nc(-c3ccco3)c(-c3ccco3)nc2c1 0.5%, Cc1ccc(-n2ncc3c2CC(C)(C)CC3NC(=O)CCc2cnn(C)c2)cc1 (stereo not drawn) -0.7%, CC(=O)c1c(C)[nH]c(C(=O)Nc2cc(S(=O)(=O)N(C)C)ccc2C)c1C -1.8%, Cc1ccn(CC(=O)NC2CCCN(Cc3ccccc3F)C2)n1 (stereo not drawn) 0.4%, Cc1cc(C)cc(OCC(=O)NCc2cc(C)nc3ccccc23)c1 4.6%, CCOc1cccc2c1OC1(CCCCC1)N1N=C(c3cccnc3)CC21 (stereo not drawn) 0.5%, O=C(COc1ccccc1Cl)N1N=C(c2cccs2)CC1c1ccco1 (stereo not drawn) -0.8%, CSc1nsc(SCC(=O)Nc2cc(C(=O)O)ccc2C)n1 -0.5%, CCCC1=Nc2cc(C(=O)NCCN3CCCC3)ccc2Sc2ccccc21 -1.2%, CC1CCCCC12NC(=O)N(CC(=O)OCc1c(F)cccc1Cl)C2=O (stereo not drawn) 1.5%, CCOC(=O)CNC(=O)/C=C/c1c(Cl)cccc1Cl 0.6%, CCOc1ccc(C(O)Cn2c(=N)n(CCN3CCCCC3)c3ccccc32)cc1 (stereo not drawn) 3.5%
